Experiment [1] is described as follows: APR_HepG2_CellCycleArrest_24hr: Apredica 24-hour HepG2 Assay for Cell Cycle Arrest (AID 2282905).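 Note: cell cycle arrest scored as ratio of 2N to 4N nuclear DNA content.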 The conditions noted are these: imaging, actives raise or lower the signal. In short, it runs like this: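 Cell cycle arrest is scored from nuclear DNA content measured by high-content imaging of Hoechst 33342-stained HepG2 cells following 24-hour treatment at ten concentrations up to 200 uM, with DMSO as baseline.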

A short description of experiment [2]: APR_HepG2_StressKinase_1hr: Apredica 1-hour HepG2 Assay for Stress Kinase (AID 2282906). Particulars: HepG2 stress kinase (phospho-c-Jun) imaging, actives raise or lower the signal. The method in brief:
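HepG2 cells dosed 0.39-200 uM (0.5% DMSO) for 1 h, then formaldehyde-fixed. Stress kinase read by phospho-c-Jun immunofluorescence using high-content imaging; bidirectional fit vs DMSO.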

Experiment [3] can be described thus: APR_HepG2_NuclearSize_24hr: Apredica 24-hour HepG2 Assay for Nuclear Size (AID 2282907). Particulars: high-content imaging, actives raise or lower the signal. In short, it runs like this:
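Compounds in DMSO (final 0.5%) were added to human HepG2 hepatoma cells at ten concentrations up to 200 uM for 24 hr. Fixed nuclei were stained with Hoechst 33342, and nuclear diameter was quantified from automated images.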

Experiment [4] in a line: APR_HepG2_CellLoss_24hr: Apredica 24-hour HepG2 Assay for Cell Loss (AID 2282908). Particulars: high-content imaging. In short, it runs like this: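 Cell number is quantified by fluorescence imaging of Hoechst 33342-stained nuclei following dosing at 0.39–200 uM in 0.5% DMSO. Curves are fitted in both directions from the DMSO baseline.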
Experiment [5] is described as follows: APR_HepG2_MicrotubuleCSK_24hr: Apredica 24-hour HepG2 Assay for Microtubule CSK Stabilty (AID 2282909). Particulars: HepG2 microtubule cytoskeleton imaging, actives raise or lower the signal. In short, it runs like this: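 Steps: dose HepG2 for 24 h (0.39–200 uM, 0.5% DMSO); fix 30 min in 3.7% formaldehyde at room temperature; permeabilize; stain alpha-tubulin 60 min; image microtubule cytoskeleton at 20x. Signal change fitted in both directions relative to DMSO.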

A short description of experiment [6]: APR_HepG2_MitoticArrest_24hr: Apredica 24-hour HepG2 Assay for Mitotic Arrest (AID 2282910). Particulars: high-content imaging, actives raise or lower the signal. In short, it runs like this:
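HepG2 human liver cells were exposed to compounds at 0.39–200 uM (10 concentrations, duplicate) in 0.5% v/v DMSO for 24 hr, then fixed and immunostained for phospho-histone H3 with Hoechst 33342. Mitotic arrest came from HCS fluorescent imaging, fitted bidirectionally against DMSO.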

Experiment [7] in a line: APR_HepG2_MitoMembPot_24hr: Apredica 24-hour HepG2 Assay for Mitochondrial Membrane Potential (AID 2282911). The conditions noted are these: imaging, actives raise or lower the signal. In short, it runs like this: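 HepG2 human liver cells were exposed 24 hr to compounds at 0.39–200 uM (final DMSO 0.5% v/v) in duplicate. MitoTracker Red CMXRos (250 nM, 30 min) was loaded before formaldehyde fixation; fluorescence was imaged by ArrayScan HCS and fitted bidirectionally versus DMSO.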

The nature of experiment [8]: APR_HepG2_MitoMass_24hr: Apredica 24-hour HepG2 Assay for Mitochondrial Mass (AID 2282912). Particulars: high-content imaging, actives raise or lower the signal. The method in brief:
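The liver line HepG2 was dosed in duplicate across a 0.39–200 uM series, with final DMSO held at 0.5% v/v, and harvested at 24 hr. High-content imaging measured mitochondrial dye staining.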

A short description of experiment [9]: APR_HepG2_p53Act_24hr: Apredica 24-hour HepG2 Assay for p53 Activation (AID 2282913).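 Note: p53 protein immunofluorescence averaged per cell in HepG2 with Hoechst nuclei.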 Particulars: high-content imaging, actives raise or lower the signal. In short, it runs like this:
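HepG2 cells exposed 24 hr to compounds at 0.39–200 uM (10 concentrations, duplicate), final DMSO 0.5% v/v. After formaldehyde fixation and Triton permeabilization, p53 was immunolabeled (sheep anti-p53, Cy5 secondary) with Hoechst 33342 nuclear counterstain, then imaged by high-content fluorescence microscopy.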

Experiment [10] is described as follows: APR_HepG2_CellCycleArrest_72hr: Apredica 72-hour HepG2 Assay for Cell Cycle Arrest (AID 2282914). Particulars: high-content imaging, actives raise or lower the signal. The method in brief: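 HepG2 cells were exposed to compounds at 0.39–200 uM (0.5% v/v DMSO final, duplicates) for 72 hr, fixed in 3.7% formaldehyde, permeabilized and stained with Hoechst 33342. Nuclear DNA content was quantified by high-content imaging; gain or loss of signal was fitted bidirectionally against DMSO.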

Experiment [11] in a line: APR_HepG2_P-H2AX_72hr: Apredica 72-hour HepG2 Assay for H2AX Phosphorylation (AID 2282916).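 Note: phospho-histone H2A.x immunostain intensity per cell marking DNA damage.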 The conditions noted are these: imaging, actives raise or lower the signal. In short, it runs like this:
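Following 72 hr treatment with 0.39–200 uM compound, HepG2 cells were formaldehyde-fixed, permeabilized and stained for phospho-H2A.x; signal was measured by high-content imaging and fitted bidirectionally against DMSO controls.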

Experiment [12] in a line: APR_HepG2_MitoticArrest_72hr: Apredica 72-hour HepG2 Assay for Mitotic Arrest (AID 2282918). Particulars: high-content imaging, actives raise or lower the signal. In short, it runs like this:
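HepG2 cells were exposed for 72 hr to compound at 0.39–200 uM (10 concentrations, duplicate) in 0.5% v/v DMSO, fixed in 3.7% formaldehyde, immunostained for phospho-histone H3 with Hoechst 33342 and imaged by high-content fluorescence; bidirectional fits versus DMSO.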

The nature of experiment [13]: APR_HepG2_MicrotubuleCSK_72hr: Apredica 72-hour HepG2 Assay for Microtubule CSK Stabilty (AID 2282919). The conditions noted are these: HepG2 microtubule cytoskeleton, high-content imaging, actives raise or lower the signal. The method in brief: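 HepG2 human liver cells were dosed for 72 h at ten concentrations from 0.39 to 200 uM in duplicate (0.5% v/v DMSO final). Fixed, permeabilized cells were immunostained for alpha-tubulin (Cy5) with a Hoechst counterstain and imaged at 20x.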

A short description of experiment [14]: APR_HepG2_P-H2AX_24hr: Apredica 24-hour HepG2 Assay for H2AX Phosphorylation (AID 2282920). Particulars: high-content imaging, actives raise or lower the signal. The method in brief:
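HepG2 human liver cells were exposed for 24 hr to compounds at 0.39–200 uM in duplicate, with 0.5% v/v DMSO final. Fixed cells were immunostained for phospho-histone H2A.x plus Hoechst 33342, imaged by HCS fluorescence, and fitted bidirectionally against DMSO.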

A short description of experiment [15]: APR_HepG2_StressKinase_24hr: Apredica 24-hour HepG2 Assay for Stress Kinase (AID 2282922). Particulars: HepG2 stress kinase (phospho-c-Jun) imaging, actives raise or lower the signal. The method in brief: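 HepG2 cells exposed 24 hr to compound at 0.39–200 uM (10 concentrations, duplicate), 0.5% v/v DMSO final. Fixed in 3.7% formaldehyde, permeabilized with Triton X-100, immunolabeled for phospho-c-Jun with Hoechst 33342; HCS fluorescence imaging, bidirectional fit versus DMSO.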

A short description of experiment [16]: APR_HepG2_p53Act_72hr: Apredica 72-hour HepG2 Assay for p53 Activation (AID 2282923).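 Note: average cellular p53 protein immunofluorescence intensity in HepG2 cells.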 Particulars: high-content imaging, actives raise or lower the signal. The method in brief: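 HepG2 monolayers receive test compounds in duplicate at ten concentrations (0.39 through 200 uM) for 72 hr. They are then formaldehyde-fixed, antibody-labelled for p53, Hoechst-stained and imaged, with activity fitted bidirectionally versus DMSO.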

Experiment [17] is described as follows: APR_HepG2_MitoMass_72hr: Apredica 72-hour HepG2 Assay for Mitochondrial Mass (AID 2282924).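 Note: MitoTracker Red CMXRos stain intensity per cell imaged as mitochondrial mass.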 Particulars: high-content imaging, actives raise or lower the signal. The method in brief:
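HepG2 cells were exposed for 72 hr to compounds at 0.39–200 uM (ten concentrations, duplicate, 0.5% v/v DMSO final). Live cells were stained with 250 nM MitoTracker Red CMXRos for 30 min, then fixed in 3.7% formaldehyde and imaged by HCS fluorescence.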

Experiment [18] is described as follows: APR_HepG2_StressKinase_72hr: Apredica 72-hour HepG2 Assay for Stress Kinase (AID 2282921). Particulars: HepG2 stress kinase (phospho-c-Jun) imaging, actives raise or lower the signal. In short, it runs like this: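 Fluorescence intensity of Cy3-tagged anti-phospho-c-Jun antibody, quantified per cell from Hoechst-defined nuclei across six images per well, served as the read-out following 72 h exposure (0.39–200 uM, 0.5% v/v DMSO).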

Experiment [19] can be described thus: APR_HepG2_CellLoss_72hr: Apredica 72-hour HepG2 Assay for Cell Loss (AID 2282915). The conditions noted are these: high-content imaging. In short, it runs like this: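 HepG2 cells were exposed for 72 hr to compounds at 0.39–200 uM (ten concentrations, duplicate) in 0.5% v/v final DMSO. Nuclei were stained with Hoechst 33342 after 3.7% formaldehyde fixation, imaged at 20x, and counted; fits bidirectional versus DMSO.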

A short description of experiment [20]: APR_HepG2_MitoMembPot_72hr: Apredica 72-hour HepG2 Assay for Mitochondrial Membrane Potential (AID 2282917). The conditions noted are these: imaging, actives raise or lower the signal. The method in brief:
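HepG2 cells exposed 72 h to compounds at 0.39–200 uM (0.5% v/v DMSO, duplicates); MitoTracker Red CMXRos 250 nM loaded 30 min before 3.7% formaldehyde fixation, imaged by HCS fluorescence. Bidirectional fit versus DMSO.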

Calls of active or inactive are those of the source. Rule for the calls: active = hit-call score of the fitted dose curve at least 0.9, where 1 is the maximum; inactive = score below 0.9.

Turning to `COC(=O)c1ccc(CNS(C)(=O)=O)cc1S(=O)(=O)NC(=O)Nc1nc(OC)cc(OC)n1`, the outcome in [1], in experiment [2], in [3], in experiment [4], in experiment [5] and in experiment [6] was inactive. Further, the outcome in [7], in [8], in experiment [9], in experiment [10], in [11] and in experiment [12] was inactive. Further, the result in experiment [13], in [14], in experiment [15], in experiment [16] and in experiment [17] was inactive.
Regarding `CN(C)C(=O)Nc1ccc(Cl)c(Cl)c1`, the call in [1], in experiment [2], in [3], in experiment [4], in [5] and in experiment [6] was inactive. In addition, the compound was called inactive in experiment [7], in experiment [8], in [9], in [10], in experiment [11] and in experiment [12]. For the same compound, the compound was called inactive in [13], in experiment [14], in experiment [15], in [16] and in experiment [17].
On to `CCCN(CCC)c1c([N+](=O)[O-])cc(C(F)(F)F)c(N)c1[N+](=O)[O-]`, for which the call in experiment [1], in [3], in experiment [4], in experiment [5], in experiment [6] and in experiment [8] was inactive. Moreover, the outcome in experiment [9], in experiment [10], in [11], in [12], in [14] and in experiment [18] was inactive. For the same compound, the outcome in [15], in [16] and in [17] was inactive. The AC50 in experiment [2] was 75.8 µM (active); in experiment [7], 32.1 µM (active); in experiment [13], 51.2 µM (active).
For `CCCCCOC(=O)COc1cc(N2C(=O)C3=C(CCCC3)C2=O)c(F)cc1Cl`, the result in experiment [1], in [3], in experiment [4], in [6], in [7] and in [8] was inactive. Further, the result in experiment [10], in [11], in experiment [12], in experiment [13], in experiment [15] and in experiment [17] was inactive. For the same compound, the concentration at half-maximal activity (AC50) was 87.4 µM (active) in experiment [2], 105 µM (active) in experiment [19] and 119 µM (active) in experiment [14].
On to `O=C(c1ccccc1)C1CCCCC1`, for which the compound was called inactive in experiment [1], in experiment [3], in [4], in experiment [6], in experiment [7] and in experiment [8]. For the same compound, the outcome in experiment [9], in [10], in experiment [11], in [12], in experiment [13] and in experiment [14] was inactive. Moreover, the result in [18], in [15], in experiment [16] and in experiment [17] was inactive.
On to `CCSC(=O)N(CC(C)C)CC(C)C`, for which the result in experiment [1], in [2], in experiment [3], in experiment [4], in experiment [6] and in experiment [7] was inactive. The outcome in experiment [8], in experiment [9], in [10], in experiment [11], in experiment [20] and in [12] was inactive. The outcome in experiment [13], in experiment [14], in experiment [15], in experiment [16] and in [17] was inactive.
For the compound `CCC(O)=C1C(=O)CC(C(=O)O)CC1=O` (stereo unspecified), the compound was called inactive in experiment [1], in experiment [2], in experiment [3], in experiment [4], in [6] and in experiment [7]. Moreover, the result in experiment [8], in experiment [9], in experiment [10], in experiment [11], in [12] and in experiment [13] was inactive. The compound was called inactive in [14], in experiment [15], in experiment [16] and in experiment [17].

The values are drawn from PubChem BioAssay (EPA / NIEHS).
